Measured values from PubChem BioAssay AID2380 (Sanford-Burnham Center for Chemical Genomics, 2010).
The whole screen tested about 330,000 compounds, of which about 960 (0.29%) were called active. The sample holds actives, similar compounds and a random draw of the others, so the mix is not that of the screen. A number with no mark means an inactive call.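 How the source made its calls: active means compounds whose signal lies at least 3.5 SD above the mean of all wells on their plate; inactive means the rest.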

assay: small molecules increasing insulinoma cell replication – ATP luminescence, uHTS, primary screen (AID 2380); details: MIN6 cells proliferation, ATPlite luminescence, 48 h; at 10 µM; hits give high values; 100% = growth in 10% serum; cells starved in 0.2% serum;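 further: 0% = DMSO-treated cells in low-serum medium and 100% = 10% serum control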

| SMILES | proliferation |
| --- | --- |
| CCOC(=O)C1(Cc2ccccc2C)CCCN(C(=O)CCc2c(C)noc2C)C1 (stereo unspecified) | 0.64% |
| O=C(CN1CCN(c2ccc(Cl)cc2)CC1)NCc1cccs1 | 0.22% |
| CC1CCN(C(=O)/C(=C\c2ccccc2)NC(=O)c2ccccc2)CC1 | 2.17% |
| Cc1cc(NC(=O)c2ccco2)c(=O)n(Cc2c(F)cccc2Cl)c1 | 6.29% (active) |
| CN1CCN(C2Cc3ccc(Cl)cc3Sc3ccc(F)cc32)CC1 (stereo unspecified) | -4.32% |
| COc1cccc(CNC(=O)CCC2CCCN(C(=O)c3ccc(F)c(Cl)c3)C2)c1 (stereo unspecified) | -1.84% |
| CCC(C)NC(=O)/C=C/c1ccc(S(=O)(=O)NCc2ccco2)cc1 (stereo unspecified) | -2.61% |
| O=C(NNC(=O)C(O)c1ccccc1)NC1CCCCC1 (stereo unspecified) | -1.83% |
| CC[C@@H]1Cc2cc(O)ccc2C2=C1c1ccc(O)cc1C[C@H]2CC | -8.09% |
| Cc1ccc(S(=O)(=O)N2CCN(C(=O)c3ccccc3-c3nc4ccccc4s3)CC2)c(C)c1 | -1.73% |
| COc1ccc(CNC(=O)C(C)n2nc(C)c3c(C)n(-c4ccccc4)nc3c2=O)c(OC)c1 (stereo unspecified) | 0.39% |
| C[C@@H](Nc1nc(-c2ccccc2)nc2c1oc1ccccc12)C(=O)O | -1.21% |
| Cc1csc(NC(=S)Nc2cccc(Cl)c2)n1 | -2.77% |
| O=c1c2ccccc2c(-c2ccc(Br)cc2)nn1Cc1ccccc1 | -5.75% |
| CO/N=C/CC(=O)c1ccc(OC)cc1 | -1.22% |
| CCOC(=O)C(C)n1nc(-c2ccccc2)c2ccccc2c1=O (stereo unspecified) | 4.32% |
| COCCN(C(=O)CCC(=O)Nc1nccs1)C(C(=O)NC(C)(C)C)c1ccc(Cl)cc1 (stereo unspecified) | 5.62% |
| O=S(=O)(NCCOc1cccc2cccnc12)c1ccc(F)cc1 | 5.56% (active) |
| CN=C1SC(C(=O)O)CC(=O)N1C (stereo unspecified) | -0.72% |
| CCOc1ccccc1NC(=O)Nc1cc(OC)ccc1OC | 7.28% (active) |
| COc1cccc(CNC(=O)C2CCCN(c3ncnc4c3nc3n4CCCCC3)C2)c1 (stereo unspecified) | 7.08% (active) |
| O=C(Cc1c(F)cccc1Cl)N1CCN(C(=O)c2ccco2)CC1 | -0.41% |
| O=C(c1ccco1)N1CCN(C(=O)c2ccc(COc3ccc(F)cc3)o2)CC1 | 6.29% |
| COc1ccc(OCC(=O)OCCN(C)C)cc1 | 0.06% |

| SMILES | proliferation |
| --- | --- |
| Cc1cc(C)c2c(-n3cccc3)c(NC(=O)OCc3ccccc3)sc2n1 | -5.05% |
| Cc1ccc2c(c1)N(S(=O)(=O)c1cc(-c3cc(C)no3)ccc1C)CCO2 | -6.66% |
| CCOc1ccc(C(=O)Nc2ccc(CN3CCOCC3)cc2)cc1Cl | -1.37% |
| COc1ccc(Cl)cc1S(=O)(=O)Nc1cccc(C(=O)O)c1 | -0.59% |
| CCn1c(SCC(=O)N/N=C/C=C/c2ccccc2[N+](=O)[O-])nnc1-c1ccccc1 | -1.08% |
| O=C(C1CCN(C2CCN(Cc3cccc4c3OCO4)CC2)CC1)N1CCOCC1 | 1.29% |
| CC1(C)SC2c3ccccc3C(=O)N2[C@@H]1C(=O)NCc1ccco1 (stereo partly specified) | 0.14% |
| O=[N+]([O-])c1ccc2c(c1)C(N1CCOCC1)/C(=C/C1(O)CCCCC1)O2 (stereo unspecified) | -1.4% |
| CCC(C(=O)NC1CCCC1)N(C(=O)Cn1nnc(-c2ccc(C)o2)n1)c1ccc(OC)c(OC)c1 (stereo unspecified) | 5.41% |
| COc1ccc(S(=O)(=O)N2CCC(C(=O)NCc3ccco3)CC2)cc1C | -0.27% |
| CC(C)CNC(=O)C1CCCN(S(=O)(=O)c2ccc(-n3cnnn3)cc2)C1 (stereo unspecified) | 1.81% |
| COc1ccc(N(CC(=O)N2CCOCC2)S(=O)(=O)c2ccccc2)cc1Cl | -0.37% |
| CC(N)C12CC3CC(CC(O)(C3)C1)C2 (stereo unspecified) | -0.37% |
| O=C(Nc1ccccc1N1CCCC1)c1ccc2ccccc2c1 | -2.88% |
| COc1ccc2c(c1)C(=C(C#N)C#N)C(=O)N2CCc1ccccc1 | -3.84% |
| FC(F)(F)c1cccc(NC(=S)Nc2cccc(Cl)c2)c1 | -6.83% |
| CCOc1ccc(-n2c(SCC(=O)Nc3cc(C(=O)O)ccc3Cl)nc3ccccc3c2=O)cc1 | -1.58% |
| O=C(O)CC(SCC(=O)Nc1ccc(Br)cc1)C(=O)O (stereo unspecified) | -0.34% |
| CCOC(=O)N1CCN(C(=O)c2ccc3nc4cc(Cl)ccc4c(=O)n3c2)CC1 | -2.76% |
| CCOC(=O)N1CCN(C(=O)c2cn(C)c3ccc(S(=O)(=O)N4CCCC4)cc3c2=O)CC1 | -0.22% |
| Cc1cccc(NS(=O)(=O)c2cccc(C(=O)NNC(=O)c3ccccc3O)c2)c1 | 1.68% |
| O=C1CCN(Cc2ccccc2)CCN1[C@H](CSc1ccccc1)c1ccccc1 | 2.8% |
| O=C(NCCCN1CCCCC1)C1CCCN(c2ncnc3c2nc2n3CCCCC2)C1 (stereo unspecified) | -1.13% |
| CCCCn1c(N)c(N(CC)C(=O)c2ccc(N(C)S(=O)(=O)c3ccc(C)cc3)cc2)c(=O)[nH]c1=O | -0.39% |

| SMILES | proliferation |
| --- | --- |
| COc1ccccc1N(C)C(=O)c1cc(S(=O)(=O)N2CCc3ccccc32)cn1C | -2.09% |
| COc1ccc(/C=C2\CCCC3C2=NN(C(=O)c2scnc2C)C3c2ccc(OC)cc2)cc1 (stereo unspecified) | -5.85% |
| CCn1c(=O)c([N+](=O)[O-])c(NCc2ccc3c(c2)OCO3)c2ccccc21 | 8.6% (active) |
| C/C(=N/Nc1ccc(Cl)cc1)c1cnnc(-c2ccccc2)n1 | -3.11% |
| CCC1(C)Cc2c(sc3nnn(CC(=O)Nc4ccc(Cl)cc4)c(=O)c23)CO1 (stereo unspecified) | -4.3% |
| O=c1[nH][nH]c(C(F)(F)F)c1C=NCc1ccccc1Cl | -0.46% |
| CC(=O)c1cccc(NC(=O)COc2ccc(S(=O)(=O)N3CCOCC3)cc2)c1 | 10.6% (active) |
| COC(=O)Nc1sc2nc(C)cc(C)c2c1-n1cccc1 | 8.22% (active) |
| COc1ccccc1OCc1ccc(C(=O)N2CCN(C)CC2)o1 | 7.74% (active) |
| CC1CN(C(=O)CCC(=O)NCc2cccnc2)c2ccccc2O1 (stereo unspecified) | -2.56% |
| O=C(NC(=S)Nc1cccc2c(O)cccc12)c1cccc(Br)c1 | -7.11% |
| Cc1noc(COc2ccccc2OCc2onc(C)c2Cl)c1Cl | -3.09% |
| C/C(=N\NC(=O)c1ccccc1C)c1ccc(N2CCOCC2)cc1 | 5.16% (active) |
| CC1(C)O[C@@H]2[C@H](O1)[C@@H](CO)O[C@H]2n1c(N2CCCCC2)nc2c(N)ncnc21 | 1.62% |
| O=C(CSc1nc2ccccc2[nH]1)N/N=C/C=C\c1ccccc1[N+](=O)[O-] | 6.1% (active) |
| Cc1nn(CC(=O)Nc2ccc(N(C)C)cc2)c(C)c1[N+](=O)[O-] | 3.2% |
| COc1ccc(CCC(=O)c2ccc(OC)cc2)cc1 | 5.33% (active) |
| CC(C)C(=O)Nc1c2c(nn1-c1ccccc1)CSC2 | 0.9% |
| CN(Cc1ccc(F)cc1Cl)S(=O)(=O)c1cccs1 | 5.5% (active) |
| COc1cc2cc(CN(CCN3CCCC3)C(=O)Nc3ccccc3Cl)c(=O)[nH]c2cc1OC | -1.42% |
| CCCCC(=O)NCc1ccc(F)cc1 | 0% |
| Cn1c(=O)c2c(ncn2CC(COCc2ccccc2Cl)OCc2ccccc2Cl)n(C)c1=O (stereo unspecified) | -1.81% |
| CCCCOC(=O)Nc1sc2nc(C)cc(C)c2c1-n1cccc1 | 0.21% |
| Cc1ccc(NC(=O)c2cccs2)cc1S(=O)(=O)N(C)C | 0.43% |

| SMILES | proliferation |
| --- | --- |
| Fc1ccc(CNCc2ccc(Br)cc2)cc1 | 5.1% (active) |
| CSc1nsc(NC(=O)Nc2ccccc2)n1 | -5.02% |
| COc1ccc(CCn2c(=N)c(C(=O)NCc3ccco3)cc3c(=O)n4cccc(C)c4nc32)cc1 | 10.3% (active) |
| COC(=O)C(C(=O)Nc1cccc(C)n1)C1CCCCCC1 (stereo unspecified) | 0% |
| COc1cc(/C=C/CO)cc(OC)c1O[C@@H]1O[C@H](CO)[C@@H](O)[C@H](O)[C@H]1O | -0.51% |
| COc1ccc(/C=N/NC(=O)C2CC2)c(OC)c1OC | 0.51% |
| CCCNC(=O)CCn1nc(-c2ccccc2)c2ccccc2c1=O | 9.9% (active) |
| O=C(Nc1ccc(F)cc1)C1CCCN(S(=O)(=O)c2ccc(-n3cnnn3)cc2)C1 (stereo unspecified) | 0% (active) |
| Cn1cc(-c2ccccc2)cc(C#N)c1=O | -2.8% |
| CC1CCN(C(=O)CCc2nnc3ccc(NCc4ccco4)nn23)CC1 | -1.78% |
| O=C1c2ccccc2S(=O)(=O)c2cc(N3CCN(c4ccccn4)CC3)ccc21 | 12.1% (active) |
| CC(C)(C)N(Cc1ccccc1)C(=O)c1ccncc1 | -4.48% |
| c1ccc(C[C@H]2CNCCN2CCC23CC4CC(CC(C4)C2)C3)cc1 | -8% |
| CCOC(=O)c1c(N=CN(C)C)c(C#N)c2n1CCCC2 | 5.05% |
| CC(=O)c1ccc(S(=O)(=O)NCc2nnnn2-c2ccccc2)cc1 | 11.8% (active) |
| COc1ccc(C(=O)CCC(=O)Nc2ccc(Cl)cc2)cc1 | -2.97% |
| COc1ccc(-n2nnnc2CNC(=O)c2ccc3ccccc3c2)cc1 | -1.98% |
| Cc1cccc2c1-c1sc(C(=O)NCCCN3CCc4ccccc4C3)cc1CO2 | -7.36% |
| O=C(COC(=O)c1ccccc1)Nc1cccc(S(=O)(=O)N2CCOCC2)c1 | 1.39% |
| CCCOc1ccc(NC(=O)CC2C(=O)N(C)C(=S)N2Cc2ccc3c(c2)OCO3)cc1 (stereo unspecified) | 0% |
| CN(CC(=O)Nc1c(Cl)cccc1Cl)C(=O)CC1OC(=O)c2ccccc21 (stereo unspecified) | -1.95% |
| NC(=O)C1CCN(C2OC(=O)c3ccccc32)CC1 (stereo unspecified) | -1.61% |
| COc1cccc(CNC(=O)CCC2CCCN(C(=O)c3cc(C)[nH]n3)C2)c1 (stereo unspecified) | 0.78% |
| COc1cccc(CNC(=O)CCC2CCCN(C(=O)c3ccoc3C)C2)c1 (stereo unspecified) | 12.3% (active) |
